Screening data: PubChem BioAssay, several laboratories
Compounds with a hit are over-represented: about 2.1% of the library has one in this group of screens.
DUSP3 inh = DUSP3 (human) phosphatase inhibition; recombinant VHR phosphatase, pNPP absorbance; 0.52% of 290,000 active; inhibition, % at 13.3 µM; AID 1654; P51452; in the data active = inhibition above about 50%
Target sequence (P51452 whole entry, looked up): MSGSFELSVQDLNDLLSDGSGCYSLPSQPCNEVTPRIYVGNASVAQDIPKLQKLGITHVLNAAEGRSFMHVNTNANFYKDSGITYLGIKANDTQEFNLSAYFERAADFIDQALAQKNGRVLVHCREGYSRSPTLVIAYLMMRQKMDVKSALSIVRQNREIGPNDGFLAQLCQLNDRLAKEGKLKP
MazEF act = activators of E. coli MazEF toxin-antitoxin RNase | P0AE70 | FAM/BHQ RNA-DNA oligo cleavage fluorescence, 5 h | activation, % at 20 µM | 0.32% of 350,000 active | AID 504720; in the data active = activation above about 50%
Target sequence (P0AE70 whole entry, looked up): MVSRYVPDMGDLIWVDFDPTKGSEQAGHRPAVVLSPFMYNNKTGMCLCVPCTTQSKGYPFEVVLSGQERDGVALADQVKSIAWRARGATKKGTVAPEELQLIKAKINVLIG
PrPC surface inh = reduces human prion protein on the cell surface; P04156; cell surface PrPC, TR-FRET read-out; inhibition, % at 13.8 µM; 0.43% of 370,000 active; AID 720596; in the data active = inhibition above about 24%; note: 0% = median of the test wells and 100% = reference compound wells
BJeLR lethal = kills HRASV12-expressing BJeLR cells | inhibition, % (no concentration beside the values) | BJeLR (HRASV12) viability, CellTiter-Glo ATP luminescence, 48 h | 0.17% of 300,000 active; in the data active = inhibition above about 50%
PfHsp40 rescue = rescue of PfHsp40-mediated yeast toxicity; S. cerevisiae expressing PfHsp40, growth rescue, ATP luminescence; growth rescue, % at 12.5 µM; 0.68% of 340,000 active; AID 504582; in the data active = growth rescue above about 28%, passing the limit was not always enough;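 note: yeast W303a lacking pdr1 and pdr3 grown in galactose medium; growth measured after three days at 30 °C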
PrP 5UTR inh = suppresses PrP 5' UTR mRNA reporter expression | 0.35% of 340,000 active | inhibition, % (test concentration not listed) | AID 488862 | cell-based PrP 5' UTR mRNA reporter, plate reader; in the data active = inhibition above about 52%; note: 0 = median of the neutral control wells
* = called active by the depositor; / = no result shown; + = active, no number.

SMILES	DUSP3 inh	MazEF act	PrPC surface inh	BJeLR lethal	PfHsp40 rescue	PrP 5UTR inh
C/C(Sc1nnc(Cc2ccccc2)o1)=C(\O)c1ccccc1	/	4	4	/	0	-25
O=[N+]([O-])c1ccc2[nH]c(O)c(N=NC(=S)Nc3cccnc3)c2c1	4	15	-16	4	41*	-16
COc1ccc(OC)c(S(=O)(=O)Nc2ccccc2C(=O)N2CCCCC2)c1	/	-3	3	/	1	-2
CNC(=O)c1sc(-c2ccccc2)nc1C	-6	12	-10	3	93*	-4
Cc1ccc(-n2[nH]c(C)c(/C=N/Nc3ccc([N+](=O)[O-])cc3[N+](=O)[O-])c2=O)cc1C	50*	-2	-5	27	-1	-20
Cc1nn(Cc2ccccc2)c(C)c1NC(=O)c1cc(-c2ccco2)on1	53*	3	9	2	0	1
N#Cc1c(NCCN)nc(-c2ccco2)c2c1CCCC2	20	-19	6	3	0	-39
O=C(c1ccc2c(c1)OCCO2)N1CCN(Cc2ccccc2)CC1	23	6	0	0	-1	-20
CN(C(=O)CSc1nnc(-c2ccccc2)n1C)C1CCS(=O)(=O)C1 (stereo not drawn)	27	3	8	2	44*	-20
CN1/C(=C\C(=O)COC(=O)c2ccc([N+](=O)[O-])o2)C(C)(C)c2ccccc21	22	-5	-6	0	36*	-4
COc1cc2nc(NC(=O)c3ccc(F)cc3Cl)sc(=O)c2cc1OC	7	-6	/	-6	0	-18
NC(=O)C1CCN(c2ccc3c(c2)S(=O)(=O)c2ccccc2C3=O)CC1	/	-80	-26	-3	-1	-10
Cn1c(=O)c2c(nc(SCC(=O)NCc3ccco3)n2C)n(C)c1=O	18	-5	7	-6	1	-18
O=C(c1ccc2c(=O)n(Cc3ccc4c(c3)OCO4)c(=O)[nH]c2c1)N1CCN(c2ccccc2)CC1	23	62*	-2	-7	16	-8
O=C1c2ccccc2NC(c2ccc(-c3cccs3)o2)N1O (stereo not drawn)	/	4	1	/	58*	-34
Cc1nn(CC(C)C)c(Cl)c1C(=O)NCC1CCCO1 (stereo not drawn)	/	7	0	/	/	/
COc1cc(/C=C(/C#N)C(=O)NCc2ccccc2)cc(OC)c1OC	16	2	-6	-6	-2	6
CC(SC#N)C(=O)C12CC3CC(CC(C3)C1)C2 (stereo not drawn)	-12	6	-6	-5	1	-6
Cc1ccccc1Nc1ncc(C#N)c(N)n1	9	-1	4	-3	/	/
Cc1cc(C)cc(Nc2nc3c([nH]2)c(=O)n(C)c(=O)n3C)c1	-11	2	0	-5	0	5
CCOC(=O)C1CCN(S(=O)(=O)c2cccc3nonc23)CC1	-4	-1	-23	-9	-1	-2
COc1ccc(/C=N/Nc2ccc([N+](=O)[O-])cc2S(=O)(=O)N2CCN(C)CC2)cc1	5	166*	-2	4	-1	31
COc1[nH]c(/N=C/c2ccccc2)c(C#N)c1C#N	1	74*	0	2	-1	-15
N#Cc1c(Cl)nsc1NC(=O)c1ccccc1	19	-5	24	16	217*	-25
COc1ccc(N2C(N)=NC(N)=NC23CCCC3)cc1	29	7	-5	1	-2	-24
SMILES	DUSP3 inh	MazEF act	PrPC surface inh	BJeLR lethal	PfHsp40 rescue	PrP 5UTR inh
O=C(NNC(=O)c1cccc2ccccc12)c1ccccc1O	5	-4	-2	3	29*	-7
O=C(NCc1cccc(F)c1)c1cccc2c1C(=O)c1ccc(N3CCCC3)cc1S2(=O)=O	/	-483	/	/	3	-2
Cc1cc(C)nc(NC(=O)CSc2nc3cc(Cl)ccc3s2)n1	2	-18	-3	-8	66*	-41
CCCC(=O)Oc1ccc(C2NC(=O)c3ccccc3O2)cc1OC (stereo not drawn)	60*	4	9	-5	0	-18
Cc1cc(=O)n(Cc2ccc(OC(C)C)cc2)c(=S)[nH]1	52*	0	9	-8	-1	-1
COC(=O)[C@@]12C[C@@H](CC(=O)NCc3ccccc3)C(=O)N(Cc3ccc4c(c3)OCO4)C1=CCC(C)(C)C2	/	/	9	/	/	/
CC(C)CN(C(=O)c1cccc(S(=O)(=O)N2CCN(Cc3ccccc3)CC2)c1)C1CCS(=O)(=O)C1 (stereo not drawn)	/	-4	-2	0	347*	-3
